# Dicer processing – inhibitors of Dicer pre-microRNA processing, primary screen, biochemical, cat-ELCCA, chemiluminescence; Endoribonuclease Dicer (Homo sapiens), Q9UPY3; cat-ELCCA pre-miR-21 Dicer processing; active compounds read high; z-score at 25 µM; 47,000 compounds, 6% hits; AID 1347074, 2019; in the data active = z-score above about 3, passing the limit was not always enough;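 also: plate controls were vehicle for no effect and no enzyme for full effect; higher signal means more uncleaved substrate so more Dicer inhibition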
# * hit, by the source's call. This excerpt belongs to a sample that is enriched for hits.
SMILES,Dicer processing
C=CCN1C(=O)C(O)(CC(=O)c2c(C)coc2C)c2ccccc21 (stereo unspecified),0.39
CC(C)NC(=O)C1c2ccccc2Oc2ccccc21,2.8
Cc1ccc(C(Nc2cccc(C)n2)c2ccc3cccnc3c2O)cc1 (stereo unspecified),17*
CC(=O)c1ccc2c(c1)N(CCCN1CCC(CCO)CC1)c1ccccc1S2,80
CCCc1c(C)[nH]c2[nH]n(-c3ccccc3)c(=O)c2c1=O,-5.2
CCOc1ccc2nc(C)cc(Nc3ccc(N(C)C)cc3)c2c1,4.5*
Nc1ccc(C(=O)/C(=C\c2cccc([N+](=O)[O-])c2)C(=O)c2ccc(-c3ccccc3)cc2)cc1,-0.72
Cc1c(C(=O)N2CCN(C)CC2)sc2ncn(CC(=O)N3CCOCC3)c(=O)c12,-2.8
Cc1ccc(S(=O)(=O)n2nc(-c3ccc(Cl)cc3)nc2N)cc1,3.2*
Cc1ncc(S(=O)(=O)C(C)(C)C)c(N)n1,-0.51
C=C1SC(Nc2cc(C)c(C)cc2C)=NC1(C)C,-0.53
CCOC(=O)c1ccc(C#Cc2ccc3c(c2)CC(C)(C)CS3)nc1,0.95
Cc1ccc(C(=O)CC(=O)c2ccc(C)cc2O)cc1,3.6*
CCCN1C(=O)C2(/C(=C(/O)c3ccc(Cl)cc3)C(=O)C(=O)N2CC2CCCO2)c2ccccc21 (stereo unspecified),0.03
CCC(C)NC(=O)CN1C(=O)c2ccccc2S1(=O)=O (stereo unspecified),0.07
COc1ccc2c(c1)c(C(=O)CN(C)C)c(C)n2C,4.7*
NC(=S)N/N=C/Cc1nnnn1-c1ccc(-c2ccccc2)cc1,3.2*
CNNC(=S)Nc1ccc(Cl)cc1,0.59
c1cnc2sc3c(N4CCOCC4)ncnc3c2c1,-0.48
Cc1ccnc(NC(c2ccc(N(C)C)cc2)c2ccc3ccc(C)nc3c2O)c1 (stereo unspecified),1
Oc1sc(-c2ccccc2)cc1/C=N/c1nc(-c2ccccc2)cs1,0.1
CCCCNC(=O)NS(=O)(=O)c1ccccc1Cl,-1.4
COc1ccccc1N1C(=O)CC(N2CCN(c3ccccn3)CC2)C1=O (stereo unspecified),-0.78
CCOc1ccc(/C(O)=C2/C(=O)C(=O)N(CCOC)C23C(=O)N(C)c2ccccc23)cc1 (stereo unspecified),4.1*
COc1ccccc1C1C(C(=O)OCC2CCCO2)=C(C)NC2=C1C(=O)CCC2 (stereo unspecified),-0.11
SMILES,Dicer processing
CN(C)c1ccc(NS(=O)(=O)c2ccccc2)cc1C(=O)O,-0.63
O=C(NCc1cccnc1)c1nn2c(C(F)(F)F)cc(-c3ccccc3)nc2c1Cl,-0.44
COc1ccc2[nH]c(C(=O)Nc3ccc(Br)c(C)n3)cc2c1,-1.7
Cc1ccc(O)c(-c2cc(C(F)(F)F)[nH]n2)c1,4.1*
Cc1onc(-c2c(Cl)cccc2Cl)c1NC(=O)N(C)C,-0.44
c1ccc(N2CCN(c3nc4ccccc4[nH]3)CC2)nc1,3.5*
COc1ccc(C2/C(=C(/O)c3ccccc3)C(=O)C(=O)N2CCO)cc1OC (stereo unspecified),-1.8
CCc1nnc(NC(=S)NC(=O)c2ccccc2)s1,-0.73
Cc1cc2nc(NC3=NCN(Cc4ccc5c(c4)OCO5)CN3)nc(C)c2cc1C,3.2*
O=c1[nH]nc(SCc2cccc3ccccc23)c(=O)[nH]1,-0.12
FC(F)(F)c1cc(-c2ccc(Br)cc2)nc2ncnn12,-0.18
CC(C)CNC(=O)Cn1nc(C(F)(F)F)c2c1CCCC2,1.1
CSc1ccn(-c2nc(-c3ccccc3)sc2-c2ccccc2)c(=O)n1,-1.1
C=CCN1C(=O)C2(/C(=C(/O)c3ccccc3)C(=O)C(=O)N2CCCN2CCOCC2)c2ccccc21 (stereo unspecified),3.5*
CN(C)/C=C(\C#N)S(=O)(=O)c1cccs1,-1.8
Cn1nc(C2CC2)cc1NC(=O)COc1ccc(Cl)cc1Cl,-0.33
Oc1ccc2ncccc2c1C(Nc1ccccn1)c1ccc(Cl)cc1 (stereo unspecified),1.5
CC1=C(C(=O)OC(C)C)C(c2ccccc2Cl)C2=C(CCCC2=O)N1 (stereo unspecified),-0.99
CC(C)(C)c1ccc(S(=O)(=O)N(C(=O)c2cccnc2)c2ccc3oc(=O)sc3c2)cc1,4.6*
CCOC(=O)c1c(/N=C/C2=C(O)CC(c3cccs3)CC2=O)sc(C)c1C (stereo unspecified),-1.7
O=C1OC(c2ccc(Cl)cc2)c2ccccc21 (stereo unspecified),1.1
O=C1C(=O)C(c2ccccc2)C(=O)C1c1ccccc1 (stereo unspecified),1.6
COc1cc2ccccc2cc1C(=O)Nc1sc2c(c1C#N)CCC2,2.8
CSc1nc2c(Cl)cccc2c2c1c(=O)n(Cc1ccccc1)n2C,-1
Cc1nnc(N2C(=O)C(O)=C(C(=O)c3cccs3)C2c2ccc(C(C)C)cc2)s1 (stereo unspecified),0.33
CC(C)OC(=O)C1C2C=CC3(CN(C4CCCCC4)C(=O)C13)O2 (stereo unspecified),-0.3
Cc1onc(-c2c(Cl)cccc2Cl)c1NC(=O)N1CCCN2C(=O)c3ccccc3C12 (stereo unspecified),0.24
CCc1cccc(CC)c1NC(=O)C(Sc1ccccn1)c1ccccc1 (stereo unspecified),1.6
O=C1CCCC2=C1C(c1cccc(O)c1)n1ncnc1N2 (stereo unspecified),0.53

# Screens as filed in PubChem.
